Compound activity (PubChem BioAssay)
The list is not random: actives were taken first. Their share in the collection is about 3.5%.
Pf apPOL block – Pf-apPOL inhibitors, biochemical, fluorescence | inhibition, % at 10 µM | Recombinant Pf-apPOL, molecular beacon fluorescence, 1.5 h | actives 0.25% (n = 210,000) | AID 1794808, 2022 | Plasmodium falciparum apicoplast DNA polymerase (apPOL)
mHTT CaM bind – mutant huntingtin-calmodulin interaction inhibitors – biochemical, AlphaScreen, primary screen. P42858. actives 3.6% (n = 190,000). AID 1671202, 2021. inhibition, % at 15 µM. AlphaScreen His-mHTT/GST-CaM binding, luminescence;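 also: 0% = both proteins with DMSO and 100% = one protein alone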
* hit, by the source's call; . = no result given; ! = not active in a repeat. Rule as the data show it: active = inhibition above about 50%; inactive = the rest.

SMILES | Pf apPOL block | mHTT CaM bind
CCn1c(/C=C2\C(=O)N(Cc3ccccc3)c3ccccc32)nc2ccccc2c1=O | -2 | 33
Cn1cc2c3c(cccc31)CN(C(=O)Cc1ccccc1Cl)CC2 | -3 | 50*
Cc1nn(-c2ccc(C(=O)NC(C)C)cc2)c2c1C(=O)CC(C)(C)C2 | 4 | -4
O=S(=O)(Nc1ccc(F)cc1F)c1ccc2[nH]c3c(c2c1)CCCC3 | -2 | 91*
CN(C)/C(=C1/c2cc([N+](=O)[O-])ccc2-c2c1cc([N+](=O)[O-])cc2[N+](=O)[O-])N1CCOCC1 | -12 | 57*
CCC(Sc1nc2n[nH]c(C)c2c(=N)n1-c1ccc(C)cc1)C(=O)N1CCCC1 (stereo unspecified) | -2 | 54*
CCCc1ccc(-c2ccc(C#N)cc2)nc1 | -19 | .
O=C(c1ccc(F)cc1)N1CCCC(c2ccnc(-c3ccccc3)n2)C1 (stereo unspecified) | -2 | 18
O=[N+]([O-])CC(c1ccc2c(c1)OCO2)c1c[nH]c2ccccc12 (stereo unspecified) | -6 | 20
COc1ccc(Br)cc1C1C(C(=O)Nc2ccc(Cl)cc2)=C(C)Nc2ncnn21 (stereo unspecified) | -3 | 60*
COc1cc(C2=N/C(=C\c3sccc3C)C(=O)O2)cc(OC)c1OC | 2 | -4
O=[N+]([O-])c1cccc(NCc2c(O)ccc3oc4c(c23)CCCC4)c1 | 9 | 97*
CCc1ccc(NC(=O)N2CCC(n3cnc4ccc(C)cc4c3=O)CC2)cc1 | -17 | 10
CN1CCc2cc(C(CNC(=O)c3cccs3)N3CCOCC3)ccc21 (stereo unspecified) | -19 | 95*
CCCCC(=O)NC(c1ccc(C)cc1)c1ccc2cccnc2c1O (stereo unspecified) | 1 | 100*
CN(CC(=O)NCCC1=CCCCC1)S(=O)(=O)c1ccc2[nH]c3c(c2c1)CCCC3 | -10 | 63*
CC1=C(C(=O)Nc2ccccn2)C(c2ccc(OCc3ccccc3)cc2)n2nnnc2N1 (stereo unspecified) | 6 | 46
Cc1ccc(-c2noc(C3CCCN3C(=O)NC3CCCCC3)n2)cc1 (stereo unspecified) | -1 | 4
CC1CCCN(C(=O)c2ccc(Cl)cc2[N+](=O)[O-])C1 (stereo unspecified) | 80* | 3
O=C(c1ccncc1)N1CCCC2(C1)Nc1ccccc1NC2=NCc1ccccc1 (stereo unspecified) | 0 | 24
COc1ccc(OC)c(CNc2sc3c(c2C(=O)Nc2ccccc2OC)CCC3)c1 | 4 | 82*
CCOc1ccc(CN2CCc3nc(Nc4ccc5c(c4)OCO5)ncc3C2)cc1OCC | -2 | 3
O=[N+]([O-])C1=Cc2ccccc2OC1c1ccccc1 (stereo unspecified) | . | 36
CCN1c2ccc(C)cc2C(=O)NC12CCN(C(=O)c1ccc(Cl)cc1)CC2 | -4 | -6
CC(C)C(=O)Nc1ccc(C(=O)O)cc1 | 2 | 1
SMILES | Pf apPOL block | mHTT CaM bind
COc1ccc(C(=O)Nc2c(F)c(F)c(F)c(F)c2F)c(OC)c1 | -4 | 2
O=C(c1cccc(Cl)c1)N1CCN(c2ccccc2)CC1 | -6 | 0
O=C1CCCC2=C1C(c1cccs1)C1=C(N2)c2ccccc2C1=O (stereo unspecified) | 2 | 31
CCn1c(-c2ccccc2)c(C)sc1=Nc1cccc([N+](=O)[O-])c1 | 3 | 57*
CCOc1ccc(N=c2scc(-c3ccc(S(=O)(=O)N4CCCC4)cc3)n2CC)cc1 | -3 | 4
Cc1cc(C)n(-c2nnc(C)c(=O)[nH]2)n1 | -2 | 90*
COc1ccccc1C(=O)N1CCN(c2ccc([N+](=O)[O-])c(N3CCCCC3)c2)CC1 | -8 | 53*
O=S(=O)(c1ccc(-c2csc(=Nc3ccccc3)n2CCCO)cc1)N1CCOCC1 | -9 | 43
CC1CC(=O)N(c2ccc(N3CC4(C)CC3CC(C)(C)C4)c([N+](=O)[O-])c2)C1=O (stereo unspecified) | -18 | 37
CCc1c(C)c(C#N)c2nc3ccccc3n2c1NCCCN(CC)CC | 82* | -2
Cc1cccc(NS(=O)(=O)c2ccc(C)c([N+](=O)[O-])c2)n1 | 3 | -6
Cc1cc(C)nc(NC(=O)c2ccccc2I)n1 | -2 | 1
C=CS(=O)(=O)N(Cc1ccccc1)[C@H](CO)CC(C)C | -6 | -3
Cc1onc(-c2ccccc2Cl)c1C(=O)Nc1ccc(Cl)c(Cl)c1 | -7 | 80*
Cc1ccc(-c2nc(C(=O)Nc3ccc(Cl)cc3)cs2)n1C | -5 | -7
CCS(=O)(=O)N1CCc2ccc(NS(=O)(=O)c3ccc4c(c3)OCCO4)cc2C1 | -9 | 1
Cc1ccc(Cl)cc1N1CCN(C(=O)C2CCN(c3ccncc3)CC2)CC1 | 2 | 100*
CCCc1[nH]n(-c2ccc(F)cc2)c(=O)c1C=NCCCOCC | -3 | -4
Cc1ccc(-c2nc(C#N)c(NCc3ccc(Cl)cc3)o2)cc1 | -1 | 46
COc1ccc2c(c1)CN(c1ccc(C)cc1C)CO2 | 0 | -9
Cn1c(=O)c2c(-c3ccccc3)n(Cc3ccccc3)cc2n(C)c1=O | -9 | 18
O=C(c1ccncc1)N1CCN(c2[nH]ncc2-c2ccncc2)CC1 | -1 | -1
CCN1CCN(C/C=C/c2ccc(N(C)C)cc2)CC1 | -2 | 32
Cc1nc(-c2cnccn2)sc1C(=O)Nc1cc(-c2ccc(Cl)cc2)[nH]n1 | 15 | .
COc1ccc(N2C(N)=C(C#N)C(c3ccc(Br)cc3)C3=C2CCCC3=O)cc1 (stereo unspecified) | -5 | 25
SMILES | Pf apPOL block | mHTT CaM bind
Clc1ccc(CN2CCc3nc(Nc4ccc5c(c4)OCO5)ncc3C2)cc1 | -1 | 36
COc1ccc(-c2cc3nc4c(c(=O)n3[nH]2)CN(C(C)=O)CC4)cc1 | 5 | 2
CCN(CC)C(=O)Oc1c(I)cc(Cl)c2cccnc12 | -9 | -1
CC1CCCN(S(=O)(=O)c2ccc(F)c(C(=O)NCc3cccs3)c2)C1 (stereo unspecified) | -7 | -3
COc1ccc(CNC(=O)CCC2CCCN(C(=O)Nc3cccc(C)c3)C2)cc1 (stereo unspecified) | -1 | 2
O=C(CN1C(=O)CCCc2ccccc21)NCc1cccnc1 | 0 | -3
COc1ccc(CC(=O)Nc2ccc3ncnc(N4CCCCC4)c3c2)cc1Cl | 1 | 55*
Cn1cnnc1C1CCCCN1C(=O)Cc1c[nH]c2ccccc12 (stereo unspecified) | 91* | 4
OC(CNC1CCCC1)Cn1c2ccccc2c2ccccc21 (stereo unspecified) | -2 | 6
CSc1cccc(C(=O)N(CCn2cccn2)c2nc3c(Cl)cccc3s2)c1 | -5 | 100*
O=C(Nc1cccc2c1C(=O)c1ccccc1C2=O)c1ccc(Cl)s1 | 1 | 0
CCCC(=O)N1CCc2c(c(C(=O)NCc3ccccc3)nn2C)C1 | -9 | 0
CC(C)C(N)C(O)(c1ccccc1)c1ccccc1 (stereo unspecified) | -12 | .
Cc1ccc(S(=O)(=O)C(CN)c2cccs2)cc1 (stereo unspecified) | 69* | -16
Cc1ccc(Cl)cc1N1CCN(CCNC(=O)C2(n3cccc3)CCCCC2)CC1 | -15 | 56*
Fc1cc2[nH]c(=S)[nH]c2cc1Cl | . | -5
CC(=O)Nc1nc(C)c(-c2csc(Nc3ccccn3)n2)s1 | -1 | 54*
